Data: the supplement of paper PMC6555819

Tests used:
Experiment in all cases: PBM binding z-score (relative to random genomic background probes); higher = stronger binding; sequences stand for … in GC…GCGATTGACAGCGTAGAATGAAGG
[1] = test system: PPARg:RXRa DBDmut IVT, anti-RXR (DBD mutation: RXRa K156A/R161A, NR concentration 270 nM, RXRa partner concentration 90 nM)
In short: (§1)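 Custom Agilent 4×180K protein-binding microarrays carried double-stranded probes. Their 34-nt variable regions held direct-repeat seeds, single-nucleotide variants, half-site ablations and random human genomic background sequences. Arrays were incubated 1 h with ligand-free nuclear receptor dimers in PBS pH 7.4, 2% milk, 0.02% Triton X-100, 1 mM DTT, 0.2 mg/mL BSA and 0.4 mg/ml salmon testes DNA. Antibodies against each partner (one per run) detected binding, and scanned fluorescence was regression-normalized. Binding z-scores use random background probes as reference.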

[2] = test system: PPARg:RXRa IVT, anti-PPARg (NR concentration 270 nM, RXRa partner concentration 90 nM)
In short: as §1

[3] = test system: PPARg DBDmut:RXRa IVT, anti-PPARg (DBD mutation: PPARg1 K132A/R137A, NR concentration 270 nM, RXRa partner concentration 90 nM)
In short: as §1

[4] = test system: PPARg DBDmut IVT, anti-PPARg (DBD mutation: PPARg1 K132A/R137A, NR concentration 270 nM)
In short: as §1

[5] = test system: PPARg homodimer (NR concentration 180 nM)
In short: as §1

[6] = test system: PXR:RXRa (NR concentration 270 nM, RXRa partner concentration 90 nM)
In short: as §1

[7] = test system: PXR homodimer (NR concentration 270 nM)
In short: as §1

[8] = test system: RARa:RXR (NR concentration 270 nM, RXRa partner concentration 90 nM)
In short: as §1

[9] = test system: RARa homodimer (NR concentration 270 nM)
In short: as §1

[10] = test system: RARb:RXRa (NR concentration 270 nM, RXRa partner concentration 90 nM)
In short: as §1

Sequence | PBM binding z-score [1] | PBM binding z-score [2] | PBM binding z-score [3] | PBM binding z-score [4] | PBM binding z-score [5] | PBM binding z-score [6] | PBM binding z-score [7] | PBM binding z-score [8] | PBM binding z-score [9] | PBM binding z-score [10]
TCGAGTAGGTTAGGGCCATTCAGAATGGCGTCGA | 1.63 | 0.942 | -0.334 | 0.0284 | -0.315 | 0.054 | -0.626 | -0.18 | -0.395 | 0.699
CCCGACAGGTGAAAGGTAACTCAGTCTGGTACGC | 1.64 | 2.67 | -0.316 | -0.825 | 0.815 | 0.798 | 0.0265 | 1.73 | 0.375 | 1.09
CAAACTATGTCACGAAAGGTCAAAGTCGAATGAC | 5.09 | 5.93 | 3 | 0.957 | 3.47 | 6.07 | 2.12 | 6.01 | 2.87 | 4.92
GCTTGTAGATCTAGGTTAAGAAAGACTAAGCTAA | 3.21 | 3.27 | 0.608 | 0.399 | -1.08 | -0.4 | -0.246 | 0.0619 | -0.0444 | 0.0938
ATCTCTAGATAAAGTTCAGTGAAAGATCGATAGA | -0.492 | 0.294 | 0.931 | 0.898 | 0.994 | 1.36 | 1.39 | 0.786 | 1.06 | 2.17
CCTATTAGTTGACCATAAGTGCAACCGAAGCTCG | 0.899 | 0.364 | 1.12 | 0.839 | 1.89 | 1.11 | 1.66 | 0.812 | 2.6 | 0.81
CGACCTAGGTCATTGACAGGACAGTGAATAGTAA | 3.78 | 3.8 | 0.789 | 0.214 | 2.3 | 1.99 | -0.114 | 3.08 | 0.169 | 3.9
ATCTCTAGGTAAAGATAGGTCAGTGAATGCAAAT | 2.37 | 2.45 | 1.34 | 1.35 | 1.17 | 1.05 | 0.597 | 1.52 | 1.54 | 1.81
ACTAGCAGGCCAAGTTTGGGTCACTCAAACAAAG | 1.09 | 1.22 | -0.627 | -1.37 | 0.284 | 0.859 | -0.237 | 1.45 | -0.797 | 1.83
CGACCAAGGTCAAGGTCAGTGAAAGAGACTCGAA | 3.29 | 4.75 | 0.143 | -0.162 | 3.87 | 4.59 | 0.777 | 4.89 | 1.42 | 5.78
GCTTACGGGTCAAGGGTTATAGCATGAATAGAAT | 3.76 | 5.31 | 1.91 | 1.82 | 3.12 | 4.69 | 0.12 | 7.06 | 0.958 | 4.27
TCTATTAGTTGTTTAGGGCAACCGAAACAGCGGA | 1.98 | 1.19 | 1.27 | 0.951 | 0.794 | 0.621 | 0.33 | 0.698 | 1.2 | 1.13
GGAACGAGGGCATTCGAGTTGATATCATGGCGAT | 2.99 | 2.26 | -0.118 | -0.698 | 0.277 | 3.8 | 1.54 | 0.922 | -0.657 | 1.78
TCTCTTAGTTGAAGGGCAACCGACGAGTCCGTTT | 2.62 | 0.645 | 0.259 | 0.537 | 0.739 | 0.86 | 0.261 | 0.472 | 0.622 | 1.63
CCGACTGGGGCAAGGTTACGATAACGCACAGCCA | 3.36 | 3.57 | -0.0114 | -0.572 | 0.143 | 0.367 | -0.626 | 0.767 | -0.286 | 1.66
TCATATAGGTAAAGGTGAAAGTTGAACGATATGA | 4 | 4.73 | 1.52 | 1.41 | 1.62 | 2.3 | 0.333 | 3.46 | 0.78 | 2.25
CCTATTCGTTGACCATAAGGGCAACCGAAGCTCG | 0.434 | 0.637 | 0.0621 | 0.266 | 1.7 | 0.841 | 0.82 | 1.41 | 1.43 | 1.82
GATACAGGGTCAAGGCCAAAGTACGCGTATTGAT | 2.58 | 4.27 | 2.3 | 0.743 | 3.07 | 4.48 | 0.731 | 5.02 | 1.25 | 4.5
GCTAGCAGGCCATTTGCGTCACTCAATGACGGGC | 1.06 | -0.0589 | -0.895 | -0.638 | -1.08 | -0.562 | -0.856 | -0.774 | -1.25 | -0.167
ATCTCTAGCTAAAGTTCAGTGAAAGATCGATAGA | -0.514 | 0.413 | 0.743 | 0.86 | 1.51 | 1.8 | 1.85 | 1.04 | 1.01 | 2.68
CGAACTAGGTCATTGACAGGACATTGAATAGTAA | 8.1 | 8.23 | 1.94 | 1.62 | 1.29 | 2.35 | 0.404 | 2.06 | 0.367 | 3.52
GCTGCTAGGTCAGGTCGGTCAGCTAACGGGTACG | 2.59 | 2.88 | -0.904 | -0.563 | 0.777 | 0.726 | -0.37 | 1.37 | -0.616 | 3.88
CAAACTAGGTCAAAGGTCAAATTCGAGCCAACCA | 8.73 | 9.36 | 7.2 | 6.6 | 8.4 | 7.16 | 1.57 | 8.86 | 3.32 | 5.62
ATACCAAGGTGATCGTGAGGACGTTGATACTAAC | 0.171 | 1.03 | 0.678 | -0.134 | -0.121 | 0.502 | 0.387 | 1.03 | 0.115 | 0.704
